In PubChem BioAssay (NCATS):
Values without a mark were called inactive. Results filed as inconclusive are left out. Activity calls are given as the source filed them. Unless noted, calls come from the whole dose curve; as a rule, active = well fitted curve in either direction with a large enough effect (not every such curve was filed as active); inconclusive = small, poorly fitted or top-dose-only effect, or another doubt; inactive = flat fitted curve, though single readings scatter.

What was measured:
[1] = molecular target: Lysosomal acid glucosylceramidase (Homo sapiens) (UniProt P04062); assay: Glucocerebrosidase-p2 (AID 348; in the data active = potency below about 10 µM; note: potency is the fitted concentration of half-maximal effect); settings: purified GBA, blue fluorogenic substrate, 40 min
Summary of the method: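 Normal human glucocerebrosidase (0.2 nM) with blue fluorogenic substrate (80 uM final) in citrate/phosphate pH 5.9 with 10mM sodium taurocholate, 0.01% tween-20; 40 min RT, NaOH/glycine stop; fluorescence Ex 365/Em 440; AC50 from a titration from 0.6 nM upwards.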

[2] = AP1 Signaling Pathway (AID 357); settings: ME-180 AP-1-bla reporter, EGF-induced, beta-lactamase ratio, 5 h; at 7.69 µM (top of the series) unless noted;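 note: ME-180 reporter cells stimulated with EGF at its EC50 level; % is set by controls: 0 for no effect and ±100 for the full control effect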
Summary of the method: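 Beta-lactamase reporter under AP-1 response element, ME-180 background. Stimulus: EC50 EGF. Compound exposure 5 h, 37 °C. Detection: CCF4, 2.5 h RT, 460/530 nm. Values: AC50 from titration.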

[3] = NFAT Signaling Pathway (AID 444); settings: Jurkat NFAT-bla M1, carbachol, beta-lactamase ratio, 5 h; at 7.69 µM (top of the series) unless noted;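 note: carbachol stimulus at about its EC50 of 1 µM final; % is set by controls: 0 for no effect and ±100 for the full control effect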
Summary of the method: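 Read-out: CCF4 FRET ratio (460 nm/530 nm) after 1 h RT dye loading, used for %activity and AC50 from titration series. Cells: Jurkat NFAT-β-lactamase/M1 line, treated with compound plus 1 uM carbachol for 5 h, 37 °C.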

[4] = Stat Signaling Pathway (AID 446); settings: ME-180 SIE beta-lactamase reporter, IL-6 stimulated, 5 h; at 7.69 µM (top of the series) unless noted;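 note: ME-180 cervical cancer cells given 40 pM IL-6 alongside compound; SIE-controlled beta-lactamase reporter measured as 460/530 nm FRET emission ratio; % is set by controls: 0 for no effect and ±100 for the full control effect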
Summary of the method: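 Compound effects on IL-6-induced STAT reporter activity were measured in ME-180 cells. After overnight culture, cells were co-treated with 40 pM IL-6 for 5 hrs before beta-lactamase substrate loading at room temperature.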

[5] = molecular target: Glucocorticoid receptor (Homo sapiens) (UniProt P04150); assay: GR-GFP Redistribution (AID 450;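 active = compounds whose dose series gives a full or clear partial fitted curve of increased nuclear translocation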; note: potency is the fitted concentration of half-maximal effect); settings: U2OS GR-GFP nuclear translocation, laser cytometry, 2 h
[6] = molecular target: Glucocorticoid receptor (Homo sapiens) (UniProt P04150); assay: GR-EFC Redistribution (AID 451; calls by dose curve; note: potency is the fitted concentration of half-maximal effect); settings: CHO-K1 GR-EFC translocation, beta-gal luminescence, 2 h
Summary of the method: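 Translocation of GR-ED fusion to nuclear EA restores b-gal, read by luminescence after 1 h room-temperature detection. Engineered CHO-K1 biosensor cells, 1,000/well, exposed 2 h at 37 C to titrations up to 46 uM final.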

[7] = molecular target: 3',5'-cyclic-AMP phosphodiesterase 4B (Homo sapiens) (UniProt Q07343); assay: qHTS Assay for Inhibitors of PDE-IV (AID 607; active = well fitted activation curve with a large enough effect in the main read-out, with a control signal flat, not every such curve was filed as active; note: % of control where 0% means no effect); settings: HEK293 ACTOne CNG channel cells, membrane potential fluorescence; series mostly up to 22.9 µM
Summary of the method: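 ACTOne HEK293 cells carry a modified cAMP-gated CNG channel and express endogenous PDE4; plated 1000 cells/well, compounds up to 22.9 uM final. Membrane-potential dye fluorescence (ex 535/em 590) was read; parental cells received 10 uM forskolin + 100 uM RO 20-1724.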

[8] = molecular target: Mitogen-activated protein kinase 10 (Mus musculus) (UniProt Q61831); assay: JNK3 AlphaScreen Assay (AID 530); settings: JNK3 lysate, c-Jun phosphorylation; series mostly up to 11.4 µM;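 note: kinase came from lysate of stimulated human HepG2 cells; signal reports phosphorylation of biotinylated GST-cJun 1-79 at Ser73 with 10 µM ATP; % is set by controls: 0 for no effect and ±100 for the full control effect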
Summary of the method: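 qHTS titrations with 15 min compound pre-incubation before adding ATP (10 uM final). Read-out: AlphaScreen of Ser73-phosphorylated biotin-GST-cJun using HepG2 lysate JNK3 activated by IL-1β and TNFα.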

[9] = qHTS Assay for Identification of Small Molecule Agonists for Hypoxia Response Element Signaling Pathway (AID 914; active = well fitted activation curve with a large enough effect in the signal ratio, with a control signal flat, not every such curve was filed as active; the % refers to the signal ratio; note: % of control where 0% means no effect); settings: ME-180 (cervical carcinoma) HRE-bla reporter, beta-lactamase ratio, CoCl2, 17 h; activation: hits give high values
Summary of the method: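 HRE-bla ME-180 assay for agonist-like enhancement of an EC50 CoCl2 stimulus: 17 h at 37 degrees Celsius, CCF4 for 2.5 h, ratiometric 460/530 nm signal converted to %Activity and fitted to AC50.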

[10] = molecular target: Cytochrome P450 2C9 (Homo sapiens) (UniProt P11712); assay: qHTS Assay for Inhibitors and Substrates of Cytochrome P450 2C9 (AID 883; active = well fitted curve in the direction sought with a large enough effect; an effect the other way counts as inactive or inconclusive; note: potency is the fitted concentration of half-maximal effect; nearly all actives have a fitted effect of over 60% in size); settings: recombinant CYP2C9, luciferin-H luminescence, 60 min; series mostly up to 11.4 µM
Summary of the method: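 Inhibition of CYP2C9 is scored as loss of luminescence, with 57uM sulphaphenazole defining 100% inhibition. Substrate Luciferin-H is used at 100uM, equal to its KM; enzyme at 10nM in 25mM KPO4, 60 min at 37C with NADPH regeneration.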

[11] = molecular target: Cytochrome P450 3A4 (Homo sapiens) (UniProt P08684); assay: qHTS Assay for Inhibitors and Substrates of Cytochrome P450 3A4 (AID 884; active = well fitted curve in the direction sought with a large enough effect; an effect the other way counts as inactive or inconclusive; note: potency is the fitted concentration of half-maximal effect; nearly all actives have a fitted effect of over 50% in size); settings: recombinant CYP3A4, Luciferin-PPXE luminescence; series mostly up to 57.1 µM
Summary of the method: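 Luminescent readout of luciferin produced by CYP3A4 (20 nM) dealkylation of Luciferin-PPXE, 25 uM (its KM). NADPH-driven reaction ran 60 min at RT after 10 min compound preincubation; data scaled to 57 uM ketoconazole as 100% inhibition.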

[12] = molecular target: Cytochrome P450 3A4 (Homo sapiens) (UniProt P08684); assay: qHTS Assay for Activators of Cytochrome P450 3A4 (AID 885; active = well fitted curve in the direction sought with a large enough effect; an effect the other way counts as inactive or inconclusive; note: nearly all actives have a fitted effect of over 65% in size); settings: recombinant CYP3A4, Luciferin-PPXE luminescence, 60 min; series mostly up to 11.4 µM
Summary of the method: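 CYP3A4 activity: Luciferin-PPXE O-dealkylation, 25uM substrate, 200mM KPO4, RT throughout. Read-out is luciferase luminescence; higher values reflect activation.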

Glucocorticoid receptor (Homo sapiens), sequence (P04150 whole entry, looked up, the tested form may be a part): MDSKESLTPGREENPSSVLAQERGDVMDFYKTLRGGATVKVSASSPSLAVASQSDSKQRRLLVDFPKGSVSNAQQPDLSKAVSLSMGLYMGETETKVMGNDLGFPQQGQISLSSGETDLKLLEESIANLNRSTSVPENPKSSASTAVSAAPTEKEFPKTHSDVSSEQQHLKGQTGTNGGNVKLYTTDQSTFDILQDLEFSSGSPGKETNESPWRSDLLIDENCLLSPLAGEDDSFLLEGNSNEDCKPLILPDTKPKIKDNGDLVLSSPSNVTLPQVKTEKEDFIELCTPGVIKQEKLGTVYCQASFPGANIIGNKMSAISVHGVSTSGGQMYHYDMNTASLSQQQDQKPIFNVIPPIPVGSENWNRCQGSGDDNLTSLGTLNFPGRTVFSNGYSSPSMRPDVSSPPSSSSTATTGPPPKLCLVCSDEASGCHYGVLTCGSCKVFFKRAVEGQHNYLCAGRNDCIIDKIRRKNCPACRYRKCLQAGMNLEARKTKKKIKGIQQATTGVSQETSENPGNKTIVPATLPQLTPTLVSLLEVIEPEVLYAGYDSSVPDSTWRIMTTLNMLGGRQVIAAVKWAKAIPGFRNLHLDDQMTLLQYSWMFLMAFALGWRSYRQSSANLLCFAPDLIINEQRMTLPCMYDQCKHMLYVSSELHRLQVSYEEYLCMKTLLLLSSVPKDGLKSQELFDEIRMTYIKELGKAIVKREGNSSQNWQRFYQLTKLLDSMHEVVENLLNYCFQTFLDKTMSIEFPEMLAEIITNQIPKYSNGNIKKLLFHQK
3',5'-cyclic-AMP phosphodiesterase 4B (Homo sapiens), sequence (Q07343 whole entry, looked up): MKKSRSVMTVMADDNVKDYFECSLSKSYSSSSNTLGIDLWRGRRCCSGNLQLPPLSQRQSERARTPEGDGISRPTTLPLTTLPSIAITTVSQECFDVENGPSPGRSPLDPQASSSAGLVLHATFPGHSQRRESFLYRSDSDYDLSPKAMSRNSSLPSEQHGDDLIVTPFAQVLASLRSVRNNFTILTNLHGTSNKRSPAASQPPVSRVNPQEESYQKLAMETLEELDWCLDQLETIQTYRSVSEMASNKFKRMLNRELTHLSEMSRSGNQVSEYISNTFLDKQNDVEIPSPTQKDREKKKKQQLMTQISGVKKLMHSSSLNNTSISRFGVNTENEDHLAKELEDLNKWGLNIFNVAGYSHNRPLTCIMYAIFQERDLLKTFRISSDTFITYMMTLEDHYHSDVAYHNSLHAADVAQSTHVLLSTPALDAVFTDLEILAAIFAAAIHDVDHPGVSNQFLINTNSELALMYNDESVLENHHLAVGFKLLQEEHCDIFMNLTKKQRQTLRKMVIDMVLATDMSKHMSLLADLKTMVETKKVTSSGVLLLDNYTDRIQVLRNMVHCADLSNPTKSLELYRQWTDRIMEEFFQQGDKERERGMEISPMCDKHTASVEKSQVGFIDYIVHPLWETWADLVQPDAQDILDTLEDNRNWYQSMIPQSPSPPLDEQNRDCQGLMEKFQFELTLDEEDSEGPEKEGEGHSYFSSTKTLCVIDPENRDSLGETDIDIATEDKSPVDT
Lysosomal acid glucosylceramidase (Homo sapiens), sequence (P04062 whole entry, looked up): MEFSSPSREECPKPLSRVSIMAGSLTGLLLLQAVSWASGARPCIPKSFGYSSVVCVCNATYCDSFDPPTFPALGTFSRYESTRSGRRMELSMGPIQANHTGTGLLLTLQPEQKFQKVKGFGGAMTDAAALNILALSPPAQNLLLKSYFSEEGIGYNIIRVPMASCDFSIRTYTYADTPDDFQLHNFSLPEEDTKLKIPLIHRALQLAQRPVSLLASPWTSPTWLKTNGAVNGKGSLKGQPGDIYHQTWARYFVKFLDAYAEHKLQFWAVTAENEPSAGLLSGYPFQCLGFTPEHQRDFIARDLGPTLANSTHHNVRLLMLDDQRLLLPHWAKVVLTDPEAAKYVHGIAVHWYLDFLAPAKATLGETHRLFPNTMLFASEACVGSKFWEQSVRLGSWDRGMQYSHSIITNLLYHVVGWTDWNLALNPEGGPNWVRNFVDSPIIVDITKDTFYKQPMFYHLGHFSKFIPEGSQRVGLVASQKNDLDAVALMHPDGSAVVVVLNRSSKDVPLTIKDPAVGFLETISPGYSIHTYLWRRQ
Cytochrome P450 3A4 (Homo sapiens), sequence (P08684 whole entry, looked up): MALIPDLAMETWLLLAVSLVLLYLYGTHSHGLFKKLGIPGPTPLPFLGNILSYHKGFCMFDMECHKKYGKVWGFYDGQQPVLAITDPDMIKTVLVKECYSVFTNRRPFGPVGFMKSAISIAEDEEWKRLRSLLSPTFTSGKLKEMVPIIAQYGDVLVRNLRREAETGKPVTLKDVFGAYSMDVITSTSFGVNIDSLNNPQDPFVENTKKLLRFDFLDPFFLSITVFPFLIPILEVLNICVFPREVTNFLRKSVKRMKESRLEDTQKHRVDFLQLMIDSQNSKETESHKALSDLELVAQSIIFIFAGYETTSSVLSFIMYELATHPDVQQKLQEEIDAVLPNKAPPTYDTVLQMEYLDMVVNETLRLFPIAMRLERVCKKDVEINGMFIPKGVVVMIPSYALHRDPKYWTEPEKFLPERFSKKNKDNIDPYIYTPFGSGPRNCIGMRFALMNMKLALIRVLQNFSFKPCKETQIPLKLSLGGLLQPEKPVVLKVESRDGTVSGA
Cytochrome P450 2C9 (Homo sapiens), sequence (P11712 whole entry, looked up): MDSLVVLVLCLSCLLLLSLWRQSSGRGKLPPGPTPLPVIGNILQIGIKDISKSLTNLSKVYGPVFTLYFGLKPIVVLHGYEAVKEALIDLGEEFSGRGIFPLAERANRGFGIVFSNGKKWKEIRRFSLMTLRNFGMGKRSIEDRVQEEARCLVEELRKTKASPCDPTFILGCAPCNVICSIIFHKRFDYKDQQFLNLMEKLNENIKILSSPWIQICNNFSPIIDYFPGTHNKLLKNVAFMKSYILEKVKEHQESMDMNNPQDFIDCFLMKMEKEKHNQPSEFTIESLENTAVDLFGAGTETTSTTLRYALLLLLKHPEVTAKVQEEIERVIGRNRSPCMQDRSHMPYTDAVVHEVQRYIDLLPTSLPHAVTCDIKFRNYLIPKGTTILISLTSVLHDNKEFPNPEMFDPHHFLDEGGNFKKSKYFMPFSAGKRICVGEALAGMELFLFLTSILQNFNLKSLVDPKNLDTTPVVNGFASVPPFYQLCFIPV

Structure (SMILES)	Potency [1]	activity change, negative = inhibition [2]	activity change, negative = inhibition [3]	activity, negative = inhibition [4]	Potency [5]	Potency [6]	Potency [7]	Potency [8]	activation [9]	Potency [10]	Potency [11]	Potency [12]
COCCn1c(=O)c(-c2ccc(OC)cc2)nc2cnc(Oc3ccccc3)nc21	> 11.4 µM	-9.38%	12.7%	16.5%	> 9.22 µM	> 46 µM	inactive	–	–	–	–	–
O=S(=O)(O)c1ccc2c(N=Nc3cccc4ccccc34)c(O)c(S(=O)(=O)O)cc2c1	> 11.4 µM	-5.27%	-7.38%	-0.528%	> 46 µM	> 9.22 µM	inactive	–	–	–	–	–
O=C(O)C[C@H](Sc1ccccc1)c1ccccc1	> 11.4 µM	7.59%	8.06%	-24.9%	> 46 µM	> 9.22 µM	inactive	inactive	-1.84%	–	–	–
NS(=O)(=O)c1ccc(NC(=O)Nc2ccccc2F)cc1	> 11.4 µM	-3.3%	20.2%	2.14%	> 46 µM	> 9.22 µM	inactive	inactive	3.83%	–	–	–
N[C@@H](CSc1nc2ccccn2c1[N+](=O)[O-])C(=O)O	> 11.4 µM	-2.33%	9.56%	-1.41%	> 46 µM	> 9.22 µM	inactive	–	–	–	–	–
OCCSCc1cc(Cl)cc(Cl)c1O	> 11.4 µM	-3.03%	14.2%	17.5%	> 46 µM	> 9.22 µM	inactive	–	–	–	–	–
O=S(=O)(O)c1ccc(NN(c2c(O)ccc3ccccc23)S(=O)(=O)O)cc1	> 11.4 µM	8.88%	-1.45%	-0.169%	> 46 µM	> 9.22 µM	inactive	–	–	–	–	–
c1ccc(-c2cnc(-c3ccc(-c4ncc(-c5ccccc5)o4)cc3)o2)cc1	> 11.4 µM	-0.667%	14.2%	-0.742%	> 46 µM	> 9.22 µM	inactive	inactive	15%	–	–	–
C[N+](C)(C)CC(=O)N/N=C\c1c(O)ccc2ccccc12	> 11.4 µM	3.17%	-5.58%	10.1%	> 46 µM	> 9.22 µM	inactive	–	–	–	–	–
NC[C@H]1O[C@@H](n2cnc3c(=O)[nH]c(N)nc32)[C@@H](O)[C@@H]1O	> 11.4 µM	-6.27%	5.35%	3.9%	> 46 µM	> 9.22 µM	inactive	inactive	4.86%	–	–	–
O=S(=O)(O)c1ccc(N=Nc2ccc3c(S(=O)(=O)O)cccc3c2O)c2ccccc12	> 11.4 µM	1.08%	9.05%	-4.32%	> 46 µM	> 9.22 µM	inactive	–	–	–	–	–
CSc1nc(C)cc(Nc2ccc(O)c(CN3CCCCC3)c2)n1	> 11.4 µM	-6.95%	-16.1%	2.99%	> 46 µM	> 9.22 µM	inactive	inactive	4.77%	–	–	–
COc1ccc([C@@H](C)c2cc3c(cc2O)OCO3)cc1	> 11.4 µM	-11.5%	-3.98%	4.36%	> 46 µM	> 9.22 µM	inactive	–	–	1.58 µM (active)	2.51 µM (active)	inactive
O=C1Nc2ccccc2[C@]1(O)Cc1ccccn1	> 11.4 µM	1.94%	2.79%	12.1%	> 46 µM	0.26 µM (active)	inactive	inactive	-8.99%	–	–	–
Nc1nc(C(=O)O)c(N=Nc2ccccc2)c(=O)[nH]1	> 11.4 µM	4.49%	-22.9%	7.24%	> 46 µM	> 9.22 µM	inactive	–	–	–	–	–
CSCC[C@@H](C(=O)O)N(C)C	> 11.4 µM	3.21%	7.85%	2.15%	> 46 µM	> 9.22 µM	inactive	–	–	–	–	–
